# NPC1 prom act = activates the NPC1 promoter; Huh7 NPC1 promoter luciferase reporter, 24 h; Potency, µM (highest dose often 9.22 µM), inactives show top-dose activation, actives largely listed as activators; actives 2.4% (n = 320,000); AID 485313; further: % of control where 0% means no effect; nearly all actives have a fitted effect of over 60% in size
#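 Stable NPC1-promoter luciferase Huh7 line; cpd (DMSO) 24 h, 37 °C, 5% CO2; Amplite luciferase reagent 10 min RT; luminescence readout. qHTS format.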
# KinaseGlo FLuc = Kinase-Glo luciferase inhibition (counter-screen). Q27757. Kinase-Glo luciferase, ATP luminescence, 8 min. Potency, µM (doses to about 38.3 µM), inactives show top-dose activity change, negative = inhibition, usual class: inhibitors. actives 0.28% (n = 200,000). AID 1379; further: on the % scale 0 is the no-effect control and ±100 the full control effect; nearly all actives have a fitted effect of over 60% in size
#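 Light output from Kinase-Glo luciferase with luciferin and 10 uM ATP in 50 mM imidazole pH 7.2, KCl, MgCl2, Tween 20, BSA; compound pin-delivered, 8-min ambient incubation, then luminescence read.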
# ELG1 genotox = induces genotoxicity in HEK293T cells with luciferase-tagged ELG1; Potency, µM (doses to about 46 µM), for the others: top-dose activity change, positive = activation, actives largely listed as activators; actives 1.3% (n = 330,000); AID 504466; HEK293T ELG1-luciferase reporter, luminescence, 16 h; further: % of control where 0% means no effect; nearly all actives have a fitted effect of over 60% in size
#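 Screening used a luciferase reporter fused to human ELG1 in HEK293T cells. Luminescence was read on a CCD plate imager after 16 hr exposure and 30 min ONE-Glo incubation.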
# Rab9 promoter act = Rab9 promoter activation; actives 2.8% (n = 320,000); Potency, µM (doses to about 9.22 µM), for inactives: top-dose activation, negative = inhibition, actives largely listed as activators; Huh7 Rab9 promoter-luciferase reporter, luminescence, 24 h; further: % of control where 0% means no effect; nearly all actives have a fitted effect of over 60% in size
#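 Cell-based reporter: Huh7 stable for Rab9 promoter-driven luciferase, plated in reduced-serum medium with 10% FBS at 1500 cells/well, compound-treated 24 h at 37 °C, luminescence read after 10 min reagent.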
# FLuc counter = counter-screen for miR-21 project: firefly luciferase inhibitors or activators; P08659; purified FLuc, Km substrates, luminescence inhibition; actives 6.9% (n = 360,000); Potency, µM (top dose mostly 57.5 µM), without a hit: top-dose activity change, negative = inhibition, hits mostly inhibitors;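 further: plate controls were vehicle for no effect and reference inhibitor for full effect; nearly all actives have a fitted effect of over 55% in size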
# Target sequence (P08659 whole entry, looked up): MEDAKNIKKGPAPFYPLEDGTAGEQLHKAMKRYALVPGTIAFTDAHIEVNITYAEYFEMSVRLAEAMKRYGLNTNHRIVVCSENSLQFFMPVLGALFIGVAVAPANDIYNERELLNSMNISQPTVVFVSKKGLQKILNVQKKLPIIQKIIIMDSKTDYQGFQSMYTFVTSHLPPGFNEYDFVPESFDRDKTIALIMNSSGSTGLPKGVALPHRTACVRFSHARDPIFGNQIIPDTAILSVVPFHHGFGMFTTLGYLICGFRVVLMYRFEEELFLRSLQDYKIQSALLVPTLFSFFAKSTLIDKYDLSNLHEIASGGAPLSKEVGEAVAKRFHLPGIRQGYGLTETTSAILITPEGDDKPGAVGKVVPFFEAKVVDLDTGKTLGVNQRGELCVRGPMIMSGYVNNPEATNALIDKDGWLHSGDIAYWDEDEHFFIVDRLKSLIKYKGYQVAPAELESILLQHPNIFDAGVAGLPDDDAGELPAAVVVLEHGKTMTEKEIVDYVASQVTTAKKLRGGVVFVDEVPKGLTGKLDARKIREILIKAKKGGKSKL
#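 Purified P. pyralis luciferase (10nM final) with 10uM D-luciferin and 10uM ATP (Km levels) in 50mM Tris acetate pH 7.5, 10mM Mg acetate, 0.01% Tween-20, 0.05% BSA; qHTS 6-point titration, ~60 µM downward; luminescence read.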
# SMN2 splice up = SMN2 splice variant enhancement; HEK293 SMN2-luciferase splicing reporter, luminescence, 30-36 h; Potency, µM (doses to about 46.1 µM), for the others: at the highest dose activity change, positive = activation, actives largely listed as activators; actives 2.8% (n = 210,000); further: % of control where 0% means no effect; nearly all actives have a fitted effect of over 55% in size
#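 qHTS luciferase splicing reporter: luminescence rises when SMN2 exon 7 is included in transfected HEK293 cells. Compound exposure lasted 30-36 h at 37C, with 4.5 mM final sodium butyrate as control, followed by a ONE-Glo read.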
# An asterisk follows results filed as active; ? = inconclusive; / = no result shown. Sampled rows, rich in hits. Any-hit rate of the full collection: about 7.3%. The call rests on the fitted dose curve; in most records, active means well fitted curve in the direction sought with a large enough effect; inconclusive means small, poorly fitted or top-dose-only effect, or another doubt; inactive means no such curve, though single readings can be large; an effect the other way counts as inactive or inconclusive. Potency means the concentration at half of the fitted maximal effect.
SMILES,NPC1 prom act,KinaseGlo FLuc,ELG1 genotox,Rab9 promoter act,FLuc counter,SMN2 splice up
CC1CCN(c2nc(NCc3ccco3)nc(N)c2[N+](=O)[O-])CC1,-2%,2%,-1%,-7%,-1%,-23%
CCN(CC)CCn1c2ccccc2c2nc3ccccc3nc21,?,/,?,?,21µM*,/
CCn1c(SCC(=O)Nc2ccc3c(c2)OCCO3)nnc1C1CC1,-3%,/,1%,-3%,15µM*,/
COc1ccc(CN=C2NN=C(c3ccc(Cl)cc3)CS2)cc1,3.5µM*,0%,?,3.5µM*,7.6µM*,20µM*
C/C(=N/Nc1ccccc1C(=O)O)c1cccs1,?,/,?,3.5µM*,19µM*,/
COc1ccc(NC(=O)Cn2c(=O)c3ccccc3n3nncc23)c(OC)c1,/,/,/,/,-1%,0%
COc1ccc(C(CC(=O)Nc2cc(OC)c(OC)c(OC)c2)N2Cc3ccccc3C2=O)cc1 (stereo not drawn),/,/,/,/,-11%,/
C=CCNC(=O)c1c(Br)cnn1-c1ccc(C)cc1,2.5µM*,/,?,2.5µM*,19µM*,/
Cc1ccc(C(=O)/C=C\NCc2ccccc2)cc1,?,-1%,14%,?,11µM*,?
O=C(C1CCN(S(=O)(=O)c2ccc(Cl)c(C(F)(F)F)c2)CC1)N1CCC1,-8%,/,-1%,-6%,2%,/
Cc1ccc(S(=O)(=O)N2CCC(C(=O)N3CCC3)CC2)cc1,2.2µM*,/,18%,3.2µM*,9.5µM*,/
COc1cccc(-c2nnc(NC(=O)c3cccs3)s2)c1,?,-5%,?,?,2.4µM*,18µM*
Cc1cc(C)c(S(=O)(=O)Nc2ccc(-c3cn4ccccc4n3)cc2)c(C)c1,-2%,3%,-5%,3%,?,11%
O=C(OCc1ccccc1)N1CCc2ccccc21,0.63µM*,/,16µM*,1.6µM*,2.7µM*,/
O=C(Nc1ccc(Cl)c(S(=O)(=O)N2CCOCC2)c1)c1ccc2c(c1)OCCO2,-1%,0%,-17%,4%,27µM*,-53%
CN(CC(=O)Nc1ccc(N2CCOCC2)cc1)C(=O)CCCOc1ccc(Cl)cc1Cl,-3%,/,-5%,-5%,?,/
COc1ccc(C(=O)Nc2cc(C)on2)cc1OC,-3%,/,16%,2%,-6%,/
CCn1c(CSc2nc3ccccc3n2C)nc2ccccc21,-2%,0%,-1%,-6%,-4%,-17%
CCc1ccc(OCC(=O)NNC(=S)NC(=O)C2CCCCC2)c(Br)c1,-4%,/,14%,26%,2%,/
CCOC(=O)c1sc(NC(=O)Nc2ccccc2)cc1C,1.3µM*,-6%,?,0.71µM*,0.48µM*,3.2µM*
Cn1cccc1C(=O)NCC1COc2ccccc2O1 (stereo not drawn),?,/,16%,3.2µM*,2%,/
O=C(Nc1ccccn1)c1ccc(S(=O)(=O)N2CCCCC2)cc1,?,/,9.2µM*,?,13µM*,/
Cc1ccc(NC(=O)Nc2ccc3c(c2)OCO3)cc1F,1.1µM*,/,9.2µM*,1.3µM*,0.6µM*,/
Cc1ccc(C(CC(=O)NCc2ccco2)c2ccccc2)c(O)c1 (stereo not drawn),1%,-2%,-1%,0%,4%,-10%
CCCN1CCN(C(=O)c2noc3c2COc2ccc(C)cc2-3)CC1,3%,/,3%,-1%,-14%,/
N/C(=N\OC(=O)COc1ccc(Br)cc1Cl)c1cccnc1,?,3%,?,?,8.5µM*,18µM*
COc1c(C)cc(S(=O)(=O)N2CCOCC2)c(C)c1C,-2%,5%,3%,6%,-2%,1%
